Assay results from PubChem BioAssay (NCI).
“And” between values parts separate entries of the source, which are not always exact repeats. Identical values can stand only once. This is part of a sample that, as a whole, favours compounds with a hit. Of some 79,000 tested, about 15% had one in any assay. Unmarked numbers belong to inactive results. The source made the active and inactive calls. No stated cut-off is given here; in the data, active means growth inhibition above about 70%; inactive means the rest.

What was measured:
[1] = NCI Yeast Anticancer Drug Screen. Data for the rad50 strain (AID 155);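 further: 0% = growth of vehicle-only cultures of the same strain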; conditions: S. cerevisiae rad50 strain growth inhibition; at 50.0 µM; stronger effect = higher value
How it was run: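 Cells are treated with compound, grown, and their growth is then scored against vehicle-only cultures of the same repair-deficient yeast strain.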

[2] = NCI Yeast Anticancer Drug Screen. Data for the mec2-1 strain (AID 157); conditions: S. cerevisiae mec2-1 strain, at 50.0 µM, stronger effect = higher value
How it was run: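 Mutant yeast (mec2-1) grown with compound; growth inhibition relative to vehicle control reported.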

[3] = NCI Yeast Anticancer Drug Screen. Data for the sgs1 mgt1 strain (AID 161);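 further: 0% = growth of cultures given vehicle only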; conditions: S. cerevisiae sgs1 mgt1 strain, at 50.0 µM, stronger effect = higher value
How it was run: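 Percent growth inhibition was derived by comparing compound-exposed mutant yeast with vehicle-exposed cultures. The strain carries alterations in DNA damage repair.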

[4] = NCI Yeast Anticancer Drug Screen. Data for the cln2 rad14 strain (AID 165);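 further: 0% = growth equal to vehicle treated cultures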; conditions: S. cerevisiae cln2 rad14 strain, at 50.0 µM, stronger effect = higher value
How it was run: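 Readout is yeast growth inhibition versus vehicle-treated controls, using a strain with cln2 and rad14 alterations exposed to compound.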

[5] = NCI Yeast Anticancer Drug Screen. Data for the bub3 strain (AID 167); conditions: S. cerevisiae bub3 mutant strain, at 50.0 µM, stronger effect = higher value
How it was run: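 Part of a panel of yeast mutants defective in DNA damage repair or cell cycle regulation. Each strain is grown with compound, and inhibition is calculated relative to solvent-treated cultures.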

[6] = NCI Yeast Anticancer Drug Screen. Data for the mlh1 rad18 strain (AID 175); conditions: S. cerevisiae mlh1 rad18 strain growth inhibition; at 50.0 µM; stronger effect = higher value
How it was run: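 Genetically defined yeast (DNA repair-deficient) exposed to compounds; growth inhibition determined relative to vehicle.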

Compound | growth inhibition [1] | growth inhibition [2] | growth inhibition [3] | growth inhibition [4] | growth inhibition [5] | growth inhibition [6]
NNC(=O)c1ccc(N)cc1 | -12.1% | -9.75% | -8.3% | 6.05% | 4.75% | 7.1%
O=[N+]([O-])c1ccc(OCc2ccc(Cl)c(S(=O)(=O)F)c2)c(Cl)c1 | -18.1% | -8.3% | 29.8% | -24.4% | 20.7% | 24.1%
C[C@@]1(CCCCCCCCCCc2ccccc2)C[C@@]2(C)OC(=O)C[C@H]2OO1 | -15.1% | -6.05% | -20.2% | -39% | -80.7% | -25.6%
CC1=CC2OC3CC(OC(=O)/C=C/C=C/C(OCCC4=CC(=O)OC4)C(C)O)C(C)(C2(CO)CC1)C31CO1 (stereo not drawn) | 31.8% | -0.7% | 11.6% | 25.2% | 8.5% | -2.2%
CC(=O)C1C=NCCN=CC(C(C)=O)C(C)=NCCCN=C1C.[Ni] (stereo not drawn) | 10.7% | 4.3% | 14.4% | -2.2% | 8.7% | 18.5%
C/C=C1\CN2CC[C@H]1C[C@H]2[C@H](O)c1ccnc2ccc(NCCO)cc12 | 11.6% | 7.8% | 5.95% | 22.7% | -1.65% | 36.9%
CCCCCCCCCC[As](=O)(O)O | 41.8% | 22.2% | 8.6% | 21.9% | 18.9% | 16.9%
CCOP(=O)(OCC)C(N)Cc1ccc(OC)c(OC)c1 (stereo not drawn) | -3.85% | -4% | 2.35% | 19.9% | 13% | -16.6%
CN1C(=O)N(C)C(O)C(Cl)(Br)C1=O (stereo not drawn) | -0.5% | 2.5% | 7.3% | 26.2% | 5.9% | 12.7%
Cc1cc(Cl)nc(N)n1 | -5.3% | 4.55% | -5.4% | -13.9% | 10.1% | -21.4%
CCOC(=O)C(C(=O)OCC)c1ccccc1 | 7.05% and 25.4% | -11% and 12.9% | 11.7% and 11.1% | 2.4% and 3.75% | 40.4% and 23.1% | -0.15% and 9.55%
CC(=O)O.CC(=O)O.[Co+2].[NH-]C(CCC(N)=O)C(=O)O.[NH-]C(CCC(N)=O)C(=O)O (stereo not drawn) | 15.2% | 13.4% | 34.2% | -4% | 22.3% | 19.9%
CCOC(=O)C1C(=O)C(C(=O)OCC)C2c3ccccc3-c3ccccc3C1N2C (stereo not drawn) | 29.8% | 7.25% | 35.2% | -7.35% | 8.7% | 15.7%
CN(C)C(=O)c1cc(N(CCCl)CCCl)c([N+](=O)[O-])cc1[N+](=O)[O-] | -2.75% | -10.1% | -3.35% | 2.3% | -13.6% | 0.3%
CCCCOC(=O)c1ccccc1N | -4.3% | -15.5% | -4.2% | -1.85% | 0.2% | -3.6%
COc1nc2ccccc2nc1N1CC1 | -3.25% | -31% | -15% | 6.9% | -24.6% | -1.65%
NC(N)=Nc1c(N)ncnc1N | -4.9% | 6.2% | 4.4% | -2.65% | -0.8% | -4.45%
O=C(COc1ccc(Cl)c(Cl)c1)Nc1cccc(S(=O)(=O)F)c1 | 29.4% | 10.4% | -2.45% | -10.8% | 13.1% | 19.4%
O=c1oc2cc(O)ccc2c(O)c1C(c1ccccn1)c1c(O)c2ccc(O)cc2oc1=O | 12.6% | 9.15% | -13.7% | -1.85% | -17.4% | -52%

Compound | growth inhibition [1] | growth inhibition [2] | growth inhibition [3] | growth inhibition [4] | growth inhibition [5] | growth inhibition [6]
O=c1c2cc(Br)ccc2[nH]c(=S)n1-c1ccc(Br)cc1 | 9.95% | -7.2% | 15.2% | 18% | 35.5% | 12.2%
O=C(O)CCC(=O)O | -8.1% and 5.7% | -16.6% and -2.05% | -22.3% and -6.35% | -41.9% and 13.8% | -28% and -2.05% | -13.1% and 11.2%
C=C1CC2CC[C@@]34CC5O[C@@H]6C(O[C@H]7CC[C@H](CC(=O)OC8C(C)C9OC%10C[C@]%11(C[C@@H]%12O[C@]%13(CC(C)[C@@H]%14O[C@H](C(O)CC(O)CO)C[C@@H]%14O%13)CC(C)[C@@H]%12O%11)OC%10CC9O[C@H]8C[C@H]8OC(CC[C@@H]1O2)C[C@@H](C)C8=C)OC7[C@@H]6O3)[C@H]5O4 (stereo partly drawn) | 87.3% (active) | 91.1% (active) | 90.6% (active) | 83.7% (active) | 91.1% (active) | 69.8%
CC1C(C(=O)c2ccc(-c3ccccc3)cc2)N1C(C)(C)C (stereo not drawn) | -10.4% | 10.2% | 7.75% | 23.4% | 1.15% | -11.8%
Cn1c(=O)n(C2(C)C[Se]C2)c2ccccc21 | -11.5% | -15.7% | -16.8% | -15.4% | -13.7% | -22.5%
OC/C=C\c1ccc2c(c1)OCO2 | -19.2% | 14.2% | 17.2% | -9% | -58.5% | -32.5%
CC(=O)OC1CCC2(C)C3CCC4(C)C(c5ccc(=O)oc5)CC5OC54C3CCC2(O)C1 (stereo not drawn) | 40% | 2.75% | 19.6% | -1.8% | -2.2% | 2.3%
CCN(CC)c1cc[c]([Hg][O]C(C)=O)cc1 | 99.2% (active) | 99% (active) | 99.5% (active) | 99.2% (active) | 99% (active) | 99.2% (active)
CN1CCN(C(=O)Cc2c[nH]c3ccccc23)CC1 | -1.25% | 11.8% | 2.9% | -20.3% | 9.35% | 15.7%
CC1(C)N=C(N)N=C(N)N1c1ccc(Cl)c(CCCCc2ccc(S(=O)(=O)F)cc2)c1 | 99.8% (active) | 99.8% (active) | 99.2% (active) | 99.4% (active) | 99.6% (active) | 99.8% (active)
CCC(Br)C(=O)O (stereo not drawn) | 26.6% | -4.3% | -0.3% | -22.5% | 24.4% | 24.8%
Cc1cc(C)cc(C(O)(C(=O)O)c2ccccc2)c1 (stereo not drawn) | -0.75% | -5.35% | -5.45% | 5.55% | -5.9% | -4.9%
CC12CCC(O)CC1CCC1C2CCC2(C)C(c3ccc(=O)oc3)CC3OC312 (stereo not drawn) | 35.5% | 31.5% | 66.5% | 48.5% | 48.6% | 60.9%
COc1cccc(C2CC23C(=O)NC(=O)NC3=O)c1 (stereo not drawn) | -18% | -14.2% | -2.1% | 6.6% | -19.2% | -21.2%
C/C=C(\C)C(=O)N[C@@H](c1ccccc1)[C@@H](O)C(=O)OC1C[C@@]2(O)[C@@H](OC(=O)c3ccccc3)[C@@H]3[C@]4(OC(C)=O)CO[C@@H]4C[C@H](O)[C@@]3(C)C(=O)[C@H](OC(C)=O)C(=C1C)C2(C)C (stereo partly drawn) | 34.1% | 13.6% | 13.8% | 16.9% | 21.4% | 29.9%
ClCCN(CCCl)c1ccc(CCN2CCOCC2)cc1 | 46.2% | 15.9% | 19.5% | 37.4% | -0.1% | 9.3%
Cc1cc(Cl)ccc1OCCCC(=O)O | 28.4% | 16.2% | 41.5% | 21% | 47.1% | 15.4%
O=C(CC(=O)C(F)(F)F)c1cccs1.O=C(CC(=O)C(F)(F)F)c1cccs1.O=C(CC(=O)C(F)(F)F)c1cccs1.[Eu] | 27.7% | 37.6% | 39.5% | 9.4% | 39% | 23.1%
CC1CCC2N(C1)CC1C3(O)CC45OC6(O)C(O)CCC4(C)C6CCC5C3(O)CC(O)C1(O)C2(C)O (stereo not drawn) | -19.9% and -2.1% | -17.9% and -31.1% | -2.9% and -17.4% | -21.6% and 9.15% | -31.2% and -0.4% | 6.5% and -15.3%
